For some assays here: Results with a measured potency or affinity are listed apart.
What was measured:
Set-up in all cases: scale not given: direction of the effect not stated beside the values
[1] = target: Protein translocase subunit SecA (Escherichia coli (strain K12)) (UniProt P10408); test: Assay to Identify E. coli SecA ATPase Inhibitors; type: functional; settings: 30 µM
[2] = target: T1, Ubiquitin-activating enzyme e1, putative (Leishmania donovani (strain BPK282A1)) (UniProt E9BSI1); test: Leishmania donovani Ubiquitin Activating Enzyme (LdE1); type: functional; settings: 30 µM
T1 sequence (whole entry): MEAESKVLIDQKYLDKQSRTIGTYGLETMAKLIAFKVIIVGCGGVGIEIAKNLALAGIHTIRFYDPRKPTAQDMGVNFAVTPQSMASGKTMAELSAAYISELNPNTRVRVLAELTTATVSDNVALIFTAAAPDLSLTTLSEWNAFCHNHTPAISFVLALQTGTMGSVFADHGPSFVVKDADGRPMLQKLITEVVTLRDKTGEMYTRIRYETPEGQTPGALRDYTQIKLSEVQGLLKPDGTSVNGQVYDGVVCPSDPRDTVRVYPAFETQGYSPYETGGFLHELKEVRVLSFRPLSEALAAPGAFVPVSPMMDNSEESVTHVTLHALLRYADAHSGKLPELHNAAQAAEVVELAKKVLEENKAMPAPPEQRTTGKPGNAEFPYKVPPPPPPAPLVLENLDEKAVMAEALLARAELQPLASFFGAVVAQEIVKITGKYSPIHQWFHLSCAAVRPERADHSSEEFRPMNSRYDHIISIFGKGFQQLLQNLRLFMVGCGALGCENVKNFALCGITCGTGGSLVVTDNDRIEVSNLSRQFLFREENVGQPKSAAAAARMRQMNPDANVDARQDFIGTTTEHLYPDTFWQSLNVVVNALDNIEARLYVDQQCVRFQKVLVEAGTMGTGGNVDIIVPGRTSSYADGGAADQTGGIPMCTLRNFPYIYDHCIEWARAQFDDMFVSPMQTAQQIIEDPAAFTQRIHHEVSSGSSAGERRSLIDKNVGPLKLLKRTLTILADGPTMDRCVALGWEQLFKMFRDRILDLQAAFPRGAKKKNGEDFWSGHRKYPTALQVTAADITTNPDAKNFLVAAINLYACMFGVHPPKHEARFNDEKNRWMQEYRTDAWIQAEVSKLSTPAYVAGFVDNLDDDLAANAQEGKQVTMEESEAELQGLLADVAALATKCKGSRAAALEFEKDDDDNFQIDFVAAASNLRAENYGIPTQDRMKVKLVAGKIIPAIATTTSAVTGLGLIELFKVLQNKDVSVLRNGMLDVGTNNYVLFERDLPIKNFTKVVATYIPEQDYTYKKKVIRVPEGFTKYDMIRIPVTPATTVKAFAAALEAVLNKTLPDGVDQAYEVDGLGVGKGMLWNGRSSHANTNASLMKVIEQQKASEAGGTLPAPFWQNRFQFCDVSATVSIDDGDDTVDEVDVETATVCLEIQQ

[3] = target: AMP-activated protein kinase, AMPK (Homo sapiens) (UniProt P54646+O43741+P54619+Q9UGJ0+Q9Y478+Q13131+Q9UGI9); test: AMP-dependent Kinase enzyme assay. An in vitro enzyme assay that detects ADP turnover that is directly proportional to AMPK activity. This uses naive AMPK that is activated during the assay with MK-8722; type: functional; settings: 30 µM
[4] = target: Sialic acid-binding Ig-like lectin 9 (Homo sapiens) (UniProt Q9Y336); test: Hs-Siglec9 ALPHAscreen SOP 20170721; settings: 10 µM
[5] = system: Trypanosoma cruzi; test: Trypanosoma cruzi phosphomannomutase and mannose-1-phosphate guanylyltransferase assay; type: functional; settings: 10 µM
[6] = target: T2, Arginase-2, mitochondrial (Homo sapiens) (UniProt P78540); test: in vitro enzyme assay to detect the production of urea directly proportional to the activity of Arginase II; type: functional; settings: 33.3 µM; also: in the data most compounds retested in dose-response had high values
T2 sequence (whole entry): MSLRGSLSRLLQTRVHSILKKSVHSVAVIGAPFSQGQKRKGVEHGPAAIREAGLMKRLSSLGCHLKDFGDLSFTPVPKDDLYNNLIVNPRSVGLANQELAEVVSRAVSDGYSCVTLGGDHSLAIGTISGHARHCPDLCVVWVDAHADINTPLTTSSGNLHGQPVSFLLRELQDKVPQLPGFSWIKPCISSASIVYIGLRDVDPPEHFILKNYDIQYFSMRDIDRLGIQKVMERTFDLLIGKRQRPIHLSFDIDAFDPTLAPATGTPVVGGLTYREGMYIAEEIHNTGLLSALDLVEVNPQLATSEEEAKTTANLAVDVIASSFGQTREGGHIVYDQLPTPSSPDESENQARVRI

[7] = target: T3, Proteasome subunit beta (Trypanosoma cruzi) (UniProt O96673); test: Trypanosoma cruzi proteasome chymotrypsin-like activity (TcProtChymo) assay.; also: in the data most compounds retested in dose-response had high values; type: functional; settings: 9.37 µM
T3 sequence (whole entry): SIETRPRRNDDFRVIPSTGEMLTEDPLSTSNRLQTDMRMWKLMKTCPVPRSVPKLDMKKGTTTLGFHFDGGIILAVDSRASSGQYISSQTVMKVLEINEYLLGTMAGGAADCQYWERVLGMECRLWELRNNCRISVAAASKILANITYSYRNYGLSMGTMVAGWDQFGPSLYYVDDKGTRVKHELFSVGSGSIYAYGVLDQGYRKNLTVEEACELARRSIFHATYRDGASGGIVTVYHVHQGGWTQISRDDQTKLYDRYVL

[8] = organism: Homo sapiens; test: To identify inhibition of the IFN signalling (Jak-Stat) pathway via expression of an eGFP reporter gene under the control of an IFN-stimulated response element (ISRE) containing MxA promoter.; type: functional; settings: 30 µM
[9] = target: T4, Tyrosyl-tRNA synthetase, putative (Trypanosoma cruzi (strain CL Brener)) (UniProt Q4DSP6); test: Trypanosoma cruzi tyrosyl tRNA synthetase (TcYRS) _High Tyrosine SOP; type: functional; settings: 30 µM; also: in the data most compounds retested in dose-response had high values
T4 sequence (whole entry): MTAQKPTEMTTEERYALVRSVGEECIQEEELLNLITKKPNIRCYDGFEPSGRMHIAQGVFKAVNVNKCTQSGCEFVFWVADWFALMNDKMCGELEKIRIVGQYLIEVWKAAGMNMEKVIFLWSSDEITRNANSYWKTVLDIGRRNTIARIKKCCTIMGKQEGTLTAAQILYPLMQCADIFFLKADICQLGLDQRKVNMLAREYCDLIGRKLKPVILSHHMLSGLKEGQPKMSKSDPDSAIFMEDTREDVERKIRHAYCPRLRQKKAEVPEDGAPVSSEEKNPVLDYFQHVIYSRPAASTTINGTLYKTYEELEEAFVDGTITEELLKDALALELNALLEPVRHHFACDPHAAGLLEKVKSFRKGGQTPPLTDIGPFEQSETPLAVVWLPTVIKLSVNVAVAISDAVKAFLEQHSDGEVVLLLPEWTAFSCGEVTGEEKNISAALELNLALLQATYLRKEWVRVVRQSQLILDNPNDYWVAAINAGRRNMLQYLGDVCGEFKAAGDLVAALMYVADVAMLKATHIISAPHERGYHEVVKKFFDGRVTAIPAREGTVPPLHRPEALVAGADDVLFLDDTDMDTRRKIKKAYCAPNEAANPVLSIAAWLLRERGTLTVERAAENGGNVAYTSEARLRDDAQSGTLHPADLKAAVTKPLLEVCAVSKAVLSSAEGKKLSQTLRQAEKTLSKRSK

[10] = target: T4, Tyrosyl-tRNA synthetase, putative (Trypanosoma cruzi (strain CL Brener)); test: Trypanosoma cruzi tyrosyl tRNA synthetase (TcYRS) SOP; type: functional; settings: 30 µM
[11] = target: Chromo domain-containing protein 1 (Saccharomyces cerevisiae (strain ATCC 204508 / S288c) (Baker's yeast)) (UniProt P32657); test: ScCHD-1 Enzyme Inhibition Assay; type: functional; settings: 30 µM; also: in the data most compounds retested in dose-response had high values
Chain of Chromo domain-containing protein 1 (Saccharomyces cerevisiae (strain ATCC 204508 / S288c) (Baker's yeast)) (P32657 whole entry, the tested form may be a part): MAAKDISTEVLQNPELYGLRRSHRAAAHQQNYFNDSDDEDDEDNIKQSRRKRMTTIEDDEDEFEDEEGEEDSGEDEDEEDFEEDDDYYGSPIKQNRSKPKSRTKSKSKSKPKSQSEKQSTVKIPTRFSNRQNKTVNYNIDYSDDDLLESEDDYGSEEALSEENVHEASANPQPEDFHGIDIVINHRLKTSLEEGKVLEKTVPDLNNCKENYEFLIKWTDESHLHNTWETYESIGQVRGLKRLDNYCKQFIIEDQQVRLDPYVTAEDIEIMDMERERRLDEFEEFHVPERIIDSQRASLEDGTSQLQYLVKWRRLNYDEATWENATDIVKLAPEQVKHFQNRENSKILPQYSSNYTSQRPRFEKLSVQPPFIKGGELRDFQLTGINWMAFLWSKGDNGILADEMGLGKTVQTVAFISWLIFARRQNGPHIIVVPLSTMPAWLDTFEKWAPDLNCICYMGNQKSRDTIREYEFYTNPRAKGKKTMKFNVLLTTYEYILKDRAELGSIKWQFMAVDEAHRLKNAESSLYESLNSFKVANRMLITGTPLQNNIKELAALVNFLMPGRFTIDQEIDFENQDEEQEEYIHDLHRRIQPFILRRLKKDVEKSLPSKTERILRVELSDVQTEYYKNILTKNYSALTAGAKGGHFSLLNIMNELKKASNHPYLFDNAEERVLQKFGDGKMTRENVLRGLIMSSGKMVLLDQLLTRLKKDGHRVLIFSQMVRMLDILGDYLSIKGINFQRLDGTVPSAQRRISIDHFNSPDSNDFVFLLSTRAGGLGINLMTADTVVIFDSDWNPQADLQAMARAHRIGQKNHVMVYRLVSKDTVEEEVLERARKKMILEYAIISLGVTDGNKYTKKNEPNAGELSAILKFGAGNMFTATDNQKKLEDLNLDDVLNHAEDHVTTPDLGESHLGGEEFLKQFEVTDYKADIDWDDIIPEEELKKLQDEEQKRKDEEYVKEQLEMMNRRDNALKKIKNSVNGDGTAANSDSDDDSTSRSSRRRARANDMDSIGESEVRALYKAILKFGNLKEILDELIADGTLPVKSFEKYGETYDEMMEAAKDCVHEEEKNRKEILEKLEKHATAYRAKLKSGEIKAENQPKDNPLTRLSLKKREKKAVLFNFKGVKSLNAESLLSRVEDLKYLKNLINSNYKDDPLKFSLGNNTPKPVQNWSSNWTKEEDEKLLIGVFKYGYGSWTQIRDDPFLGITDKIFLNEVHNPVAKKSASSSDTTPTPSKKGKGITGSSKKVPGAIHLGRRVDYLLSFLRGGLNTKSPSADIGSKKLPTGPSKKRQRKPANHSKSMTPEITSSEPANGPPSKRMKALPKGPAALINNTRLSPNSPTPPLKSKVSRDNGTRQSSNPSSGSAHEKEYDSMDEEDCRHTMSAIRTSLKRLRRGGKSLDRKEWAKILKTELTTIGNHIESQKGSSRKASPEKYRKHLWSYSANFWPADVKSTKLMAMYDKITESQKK

Chain of Protein translocase subunit SecA (Escherichia coli (strain K12)) (P10408 whole entry): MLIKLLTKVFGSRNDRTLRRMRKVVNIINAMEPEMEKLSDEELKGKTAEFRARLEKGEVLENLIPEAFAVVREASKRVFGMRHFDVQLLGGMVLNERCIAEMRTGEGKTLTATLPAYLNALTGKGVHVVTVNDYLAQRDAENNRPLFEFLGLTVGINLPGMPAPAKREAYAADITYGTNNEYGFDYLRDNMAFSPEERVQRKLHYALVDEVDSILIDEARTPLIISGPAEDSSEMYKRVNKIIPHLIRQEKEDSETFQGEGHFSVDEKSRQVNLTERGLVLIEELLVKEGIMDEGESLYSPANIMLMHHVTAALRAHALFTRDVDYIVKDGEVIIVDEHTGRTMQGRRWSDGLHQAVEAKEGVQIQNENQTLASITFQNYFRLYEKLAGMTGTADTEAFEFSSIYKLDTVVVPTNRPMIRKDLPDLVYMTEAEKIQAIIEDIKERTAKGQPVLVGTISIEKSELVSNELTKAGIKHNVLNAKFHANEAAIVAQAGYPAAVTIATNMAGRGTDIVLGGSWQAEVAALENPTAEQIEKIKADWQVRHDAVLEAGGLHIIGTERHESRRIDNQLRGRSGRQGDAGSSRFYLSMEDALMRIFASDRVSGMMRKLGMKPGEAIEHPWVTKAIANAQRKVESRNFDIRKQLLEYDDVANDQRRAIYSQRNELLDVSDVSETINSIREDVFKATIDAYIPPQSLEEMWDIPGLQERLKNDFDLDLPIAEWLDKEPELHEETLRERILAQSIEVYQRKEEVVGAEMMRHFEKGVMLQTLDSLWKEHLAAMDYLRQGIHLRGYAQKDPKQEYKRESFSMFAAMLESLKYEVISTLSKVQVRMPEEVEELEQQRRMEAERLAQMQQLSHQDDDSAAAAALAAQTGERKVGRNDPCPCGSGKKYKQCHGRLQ
Chain of Sialic acid-binding Ig-like lectin 9 (Homo sapiens) (Q9Y336 whole entry): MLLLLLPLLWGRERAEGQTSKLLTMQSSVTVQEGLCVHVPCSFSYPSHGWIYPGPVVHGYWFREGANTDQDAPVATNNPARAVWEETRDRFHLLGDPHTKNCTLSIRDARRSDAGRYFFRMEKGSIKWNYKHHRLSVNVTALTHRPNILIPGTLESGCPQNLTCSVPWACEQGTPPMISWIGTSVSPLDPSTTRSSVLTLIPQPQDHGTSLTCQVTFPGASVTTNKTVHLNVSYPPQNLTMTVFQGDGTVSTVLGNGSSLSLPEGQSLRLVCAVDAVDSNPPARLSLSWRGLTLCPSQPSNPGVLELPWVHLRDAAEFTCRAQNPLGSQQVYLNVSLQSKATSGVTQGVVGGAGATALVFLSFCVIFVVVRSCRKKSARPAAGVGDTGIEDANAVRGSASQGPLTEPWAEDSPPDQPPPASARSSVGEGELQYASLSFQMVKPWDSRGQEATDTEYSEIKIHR

| Structure (SMILES) | Percent Effect [1] [%] | Percent Effect [2] [%] | Percent Effect [3] [%] | Percent Effect [4] [%] | Percent Effect [5] [%] | Percent Effect [6] [%] | Percent Effect [7] [%] | Percent Effect [8] [%] | Percent Effect [9] [%] | Percent Effect [10] [%] | Percent Effect [11] [%] |
| --- | --- | --- | --- | --- | --- | --- | --- | --- | --- | --- | --- |
| N#Cc1ccccc1N1CCCN(C(=O)CCc2nccs2)CC1 | -2.01 | 12.7 | -0.172 | 4.85 | -4.25 | 5.7 | 3.36 | 17.5 | 3.45 | 11.4 | -6.41 |
| Cc1cccn2c(=O)cc(OC(=O)c3ccccc3)nc12 | 1.09 | 0 | 45.4 | -1.9 | -4.97 | -14.2 | 5.27 | -1.07 | 0 | 0 | -3.23 |
| CN(Cc1ccsc1)C(=O)Nc1ccc(S(=O)(=O)N(C)C)cc1 | -1.98 | 17.7 | -2.37 | -9.54 | -1.79 | -0.38 | -0.0819 | -7.23 | 6.4 | 21.5 | -6.52 |
| Cc1nn(C)c(C)c1C1COCCN1C(=O)c1cnc(N)c(Cl)c1 (configuration not stated) | -2.77 | 23.4 | 2.76 | -1.47 | -2.62 | 0.356 | 10.1 | 4.22 | 3.88 | 19.5 | -7.54 |
| CCC(=O)N1CCC2(COCc3c(C)nc(N(C)C)nc32)C1 (configuration not stated) | -9.59 | 0 | 0.948 | 16.9 | -0.586 | -0.417 | 10.7 | 4.78 | 0 | 3.66 | -4.5 |
| Cn1cc(C(=O)NC2CCN(C(=O)NCC3CCSCC3)CC2)cn1 | -7.28 | 6.33 | 11.5 | 2.29 | -2.15 | 2.37 | 8.75 | 24.4 | 11.5 | 15.2 | 1.7 |
| CCS(=O)(=O)N1Cc2nccn2CC(COc2cccnc2)C1 (configuration not stated) | -5.39 | 10.7 | -4.67 | 3.69 | 3.48 | -35.7 | 15.4 | 3.42 | 7.29 | 12.5 | -8.7 |
| CCCNC(=O)c1ccc(NC(=O)c2cccc(OCC)c2)cc1 | 1.49 | -5.41 | 0.466 | -0.164 | -1.16 | 0.952 | 7.07 | 3.02 | 0.529 | 2.44 | 2.44 |
| O=C(CCN1CCOC(Cn2cccn2)C1)NC1CCCC1 (configuration not stated) | -6.8 | 19 | -3.66 | -3.31 | 3.59 | 0.215 | 15.4 | 4.11 | 8.33 | 5.06 | -15.2 |
| Cc1cccc(C2(NC(=O)CCN3C(=O)CCC3=O)CCCC2)c1 | -5.83 | 12.7 | -1.51 | 8.26 | 0.85 | -2.28 | 4.83 | 0.0333 | 5.42 | 11.4 | -4.64 |
| Cn1cc(CN2CC[C@H]3OCC[C@@H](C(=O)N4CCCCO4)[C@@H]3C2)cn1 | -3.19 | 9.33 | -0.147 | 1.18 | -0.982 | -6.51 | 11.3 | 6.18 | 2.12 | 7.69 | -4.05 |
| c1ccc2oc(N3CCCCC3Cn3cncn3)nc2c1 (configuration not stated) | -9.23 | 18.9 | -13.5 | 28.6 | 11.4 | -2.4 | 2.69 | 1.84 | 7.92 | 25.6 | -5.86 |
| Cc1cc(C)n(C2CN(CC(=O)NCC(C)(C)N3CCOCC3)C2)n1 | -1.83 | 8.86 | 2.81 | 2.3 | -1.13 | -0.645 | 8.92 | 20.1 | 5.21 | 15.2 | -7.96 |
| CN(C)C(=O)N1CCn2nc(CNC(=O)CCC(F)(F)F)cc2C1 | 0.369 | 6.94 | -0.273 | 2.6 | 4.18 | 13.7 | 10.3 | 15 | 6.32 | 15.4 | -4.37 |
| COc1ccccc1CNC(=O)N1CCCC(c2nncn2C)C1 (configuration not stated) | -3.81 | 13.2 | -5.69 | 4.78 | 0.654 | 1.08 | 6.85 | 5.9 | 7.39 | 23.5 | -3.47 |
| Cn1ccnc1CN1CCC2(CC1)CC(NC(=O)c1ccccn1)CO2 (configuration not stated) | -1.87 | 20.8 | -1.66 | -10.3 | 1.28 | 3.23 | 9.4 | 0.302 | -20.1 | 16.7 | -10.2 |
| CCn1cc(CN2CCc3nc(N4CCOCC4)nc(O)c3CC2)cn1 | -7.19 | 12.2 | -3.19 | 18.1 | 0.988 | -6.26 | 7.64 | 4.24 | 3.23 | 9.09 | -27.2 |
| COc1ncccc1NC(=O)NCC1CCS(=O)(=O)C1 (configuration not stated) | -2.59 | 20.8 | -3.16 | 6.78 | -0.936 | -3.92 | 4.22 | -12.2 | 5.83 | 12.2 | -8.21 |
| Cc1noc(C)c1-c1cnc(CC2CCN(C(=O)c3cc[nH]n3)C2)cn1 (configuration not stated) | -0.461 | 9.46 | 11.7 | -4.31 | -2.37 | -2.09 | 7.02 | 3.9 | 8.6 | 14.3 | -9.57 |
| Cc1cc(C(N)=O)ccc1NC(=O)c1nc(N2CCCC2)ncc1Cl | 0.24 | 0 | -4.73 | -1.27 | -8.4 | 6.67 | 11.1 | 1.42 | 5.94 | 3.66 | 2.96 |
| COc1nc(C)c(C(=O)N(C)Cc2nc(-c3ccccn3)no2)s1 | -2.52 | 13.3 | -11.2 | 4.23 | 4.97 | -3.65 | 18.3 | -0.294 | 6.01 | 13.6 | -0.207 |
| CC(OCC1CC1)C(=O)N1CCCN(c2ncccc2C#N)CC1 (configuration not stated) | -5.69 | 23.7 | -5.36 | -8.93 | -0.0934 | -8.99 | 2.79 | -5.09 | 6.4 | -8.64 | -5.69 |
